Giardia kill – kills Giardia lamblia. AID 540267. Giardia lamblia trophozoite viability. activity change, % at 7.66 µM, hits read low. 340,000 tested, 0.15% active; in the data active = activity change below about -80%; inconclusive = between about -30% and that limit;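 also: parasites exposed to compound for two days anaerobically before the ATP read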
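Giardia trophozoites, 100 cells per well, were exposed to compounds for 48 hrs at 37 deg C under anaerobic conditions; viability was then read as ATP content by bioluminescence after 15-30 min at room temperature.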
BRCA1 expr act – increases BRCA1 expression. 380,000 tested, 1.1% active. Potency, µM (highest dose often 46.1 µM), usual class: activators. MCF7-BRCA1-FFLuc reporter, luminescence, 48 h; response scale: scaled: vehicle 0%, 10 µM genistein 100%; also: nearly all actives have a fitted effect of over 80% in size
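Activators of BRCA1 expression were detected as increased firefly luciferase luminescence in engineered MCF7 cells after 48 h compound incubation. Signals were scaled to genistein 10 microM as full activation.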
TrxR1 substrate – is turned over as a substrate by rat TrxR1; O89049; purified TrxR1 substrate turnover, NADPH consumption readout; Potency, µM (titrated, usually from 114 µM); 390,000 tested, 0.01% active; also: nearly all actives have a fitted effect of over 50% in size
Target sequence (O89049 whole entry, looked up): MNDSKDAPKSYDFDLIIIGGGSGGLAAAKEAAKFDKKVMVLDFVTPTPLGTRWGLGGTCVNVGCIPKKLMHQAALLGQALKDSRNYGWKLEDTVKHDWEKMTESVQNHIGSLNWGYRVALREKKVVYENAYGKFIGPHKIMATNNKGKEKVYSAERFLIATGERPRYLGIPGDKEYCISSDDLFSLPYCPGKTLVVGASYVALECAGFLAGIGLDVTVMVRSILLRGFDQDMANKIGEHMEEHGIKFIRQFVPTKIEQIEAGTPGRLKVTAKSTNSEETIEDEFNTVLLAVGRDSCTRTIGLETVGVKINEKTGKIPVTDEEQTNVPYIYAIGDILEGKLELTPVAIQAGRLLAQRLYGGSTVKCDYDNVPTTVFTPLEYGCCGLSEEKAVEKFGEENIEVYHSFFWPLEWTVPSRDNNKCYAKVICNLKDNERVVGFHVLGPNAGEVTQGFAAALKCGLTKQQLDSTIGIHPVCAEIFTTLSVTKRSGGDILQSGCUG
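Rat TrxR1, dispensed at 90 nM, was prereduced with 400 uM NADPH (final) for 5 min at ~22 deg C, then incubated with compound 15 min before 400 uM selenite. A first-read NADPH fluorescence drop versus no-compound background flagged substrates.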
IL2 activator – activates IL-2 in a cell-based reporter assay. IL-2 activation reporter assay, cell-based qHTS; stimulated with anti-CD3/CD4/CD28 beads; in transgenic mouse T cells. activation, % (series mostly up to about 46 µM). 360,000 tested, 0.065% active. AID 652025; in the data active = activation above about 50%; inconclusive = mostly about 30% to 49%
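Unstimulated transgenic mouse T cells, 750 per well, received compound and, after 60 minutes, anti-CD3/anti-CD4 bead plus anti-CD28 stimulation. EGFP and DsRed were quantified after 18 hours.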
rTrxR1 inhibitor – inhibitors of rat thioredoxin reductase 1. O89049. Potency, µM (series often up to 114 µM), most hits filed as inhibitors. recombinant rTrxR1, NADPH fluorescence consumption, selenite substrate. 390,000 tested, 1% active; also: nearly all actives have a fitted effect of over 65% in size
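Rat TrxR1 (90 nM in the dispensed reagent) was pre-reduced with 400 uM NADPH for 5 min at room temperature, then incubated with compound for 15 min. After 400 uM selenite was added, NADPH fluorescence (Ex 340/Em 450 nm) was followed for 8 min.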
IDH1 R132H inh – blocks human mutant IDH1 R132H enzyme; O75874; IDH1-R132H enzyme, NADPH consumption, diaphorase/resazurin fluorescence; Potency, µM (series often up to 76.6 µM), actives largely listed as inhibitors; 390,000 tested, 0.093% active; also: nearly all actives have a fitted effect of over 65% in size
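IDH1-R132H (0.5 ug/mL dispensed) in pH 7.5 Tris buffer was preincubated 30 min with compound, then given a substrate mix of 0.016 mM NADPH and 2 mM alpha-KG for 80 min at room temperature; remaining NADPH was read by diaphorase/resazurin fluorescence.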
Of the large screens only hits and unclear results are named; the others gave an inactive call. An excerpt weighted towards active compounds, which were near 2.2% of everything screened. Unless noted, calls follow the shape of the dose curve; as a rule, active = well fitted curve in the direction sought with a large enough effect; inconclusive = small, poorly fitted or top-dose-only effect, or another doubt; inactive = no such curve, though single readings can be large; an effect the other way counts as inactive or inconclusive.

CCn1c(C)nc2cc(C(=O)NNC(=S)Nc3ccccc3Cl)ccc21	BRCA1 expr act 4µM
O=C(c1cc(-c2cccs2)on1)N1CCc2ccccc2C1	none
COc1ccc(-n2ncc(C(=O)N3CCN(Cc4ccccc4)CC3)c2C2CCN(C(=O)OC(C)(C)C)CC2)cc1	none (no result: Giardia kill, BRCA1 expr act, IL2 activator)
O=C(c1nc2ccccc2[nH]1)c1ccccc1[N+](=O)[O-]	BRCA1 expr act 11µM
COc1cccc2c(=O)ccoc12	none
CC(C)CCn1c(SCc2cccc(F)c2)nc2ccsc2c1=O	none (no result: Giardia kill, BRCA1 expr act, IL2 activator)
Cc1ccc(Nc2ncccc2C(N)=O)cc1[N+](=O)[O-]	BRCA1 expr act 5.6µM
Cc1ccnc(NC(c2ccccc2F)c2ccc3cccnc3c2O)c1 (stereo not given)	rTrxR1 inhibitor inconclusive (no result: Giardia kill, IL2 activator)
CCCOC(=O)C1=C(C)CS[C@@H]2[C@H](NC(=O)COc3ccccc3)C(=O)N12	none (no result: Giardia kill, BRCA1 expr act, IL2 activator, IDH1 R132H inh)
CN(C)c1ccc(CCC2C=Cc3ccccc32)cc1 (stereo not given)	none (no result: Giardia kill, BRCA1 expr act, IL2 activator, IDH1 R132H inh)
CSc1nc(O)c(C(c2ccc(O)cc2)c2c(O)nc(SC)[nH]c2=O)c(=O)[nH]1	rTrxR1 inhibitor 8.9µM
C=C(C)C1CC=C(C)/C(=N/NC(=O)c2cccs2)C1 (stereo not given)	BRCA1 expr act 10µM
O=C(CC(Nc1ccc(Cl)cc1Cl)C(=O)O)c1ccccc1 (stereo not given)	rTrxR1 inhibitor 25µM
CCN(CC)C(=O)c1ccc(/C=C/c2c[nH]c3ccccc23)[n+](C)c1	TrxR1 substrate inconclusive, IL2 activator 79
CCOc1ccc(OCC)c(NC(=O)c2nnn(CC(=O)Nc3ccc(C)cc3C)c2N)c1	none (no result: Giardia kill, IL2 activator)
COC(=O)C1CCN(C2=C(NS(=O)(=O)c3ccc(Cl)cc3)C(=O)c3ccccc3C2=O)CC1	none
Cc1csc(N/N=C/c2ccc(O)c([N+](=O)[O-])c2)n1	rTrxR1 inhibitor 28µM
COc1ccc(N(Cc2cccs2)C(=O)c2ccc(OCC(C)C)cc2)cc1	none (no result: Giardia kill, BRCA1 expr act, IL2 activator)
C=C(C)CSc1nnc(-c2cccc(Cl)c2)n1N	BRCA1 expr act 13µM
O=C(Cc1ccccc1)Nc1ccc(NC(=O)c2ccccc2)nc1	BRCA1 expr act 12.6µM
Clc1ccc(Cl)c2sc(N3CCOCC3)nc12	none
Cc1[nH]n(C(N)=S)c(=O)c1C(c1ccccc1)C(C#N)C#N (stereo not given)	rTrxR1 inhibitor inconclusive
S=c1[nH]nc(-c2cc(-c3ccccn3)nc3ccccc23)o1	rTrxR1 inhibitor 56.2µM
CCOC(=O)CS(=O)(=O)c1nc(-c2ccccc2)cc(C(F)(F)F)n1	rTrxR1 inhibitor inconclusive
CCCCOc1ccc(CNC(=O)Cc2ccc(NC(=O)N3CCSc4ncccc43)cc2)cc1	none (no result: Giardia kill, BRCA1 expr act, IL2 activator)
CC(=O)C(Sc1nc(-c2ccccc2Cl)nc2c1c(=O)n(C)c(=O)n2C)C(=O)N(C)C (stereo not given)	none (no result: Giardia kill, BRCA1 expr act, IL2 activator)
COc1ccc(Cn2ccc3nc(C)c(C(=O)N4CCN(c5ccccc5OC)CC4)cc3c2=O)cc1	none (no result: Giardia kill, BRCA1 expr act, IL2 activator)
Cc1cccc2c(C(O)c3cn(C)c4ccccc34)c[nH]c12 (stereo not given)	none (no result: Giardia kill, BRCA1 expr act, IL2 activator, IDH1 R132H inh)
COc1cccc(-c2nc(CS(=O)(=O)CC(=O)NC3CCCC3)c(C)o2)c1	none
Fc1ccc(CCNc2ncnc3nc[nH]c23)cc1	none (no result: IL2 activator, IDH1 R132H inh)
CN(CC(=O)Nc1ccc(N2CCOCC2)cc1)Cc1c(O)ccc2ccccc12	rTrxR1 inhibitor 4µM
O=C(CCl)c1cc2c3c(c1)CC(=O)N3CCC2	rTrxR1 inhibitor 89.1µM
CS(=O)(=O)N1CCN(c2ccc(Cl)cc2[N+](=O)[O-])CC1	none
COc1ccc(C(=S)Nc2ccc(C)cc2)cc1	BRCA1 expr act inconclusive
Cc1c(C)c2c(OCC(=O)NCc3ccccn3)cc3c(c2oc1=O)CCC(C)(C)O3	rTrxR1 inhibitor 89µM
Cc1ccc(C(=O)CN2C(=O)C(C)Oc3ccccc32)cc1 (stereo not given)	BRCA1 expr act 11.2µM
Cc1ccc(C2=NN(C(=O)CCC(=O)O)C(c3cccs3)C2)cc1 (stereo not given)	none
O=C(CCCc1ccccc1)NC12CC3CC(CC(C3)C1)C2	BRCA1 expr act 2.8µM
CCOc1ccc(NC(=O)C(Cc2ccccc2)N2C(=O)c3cccc4cccc(c34)C2=O)cc1 (stereo not given)	IL2 activator 96.9
O=C(Cc1ccc(Cl)cc1)Nc1ccc(Br)cn1	BRCA1 expr act 12.6µM
O=C(NC(=S)NC1CCCCCC1)c1cncc(Br)c1	BRCA1 expr act 11µM, rTrxR1 inhibitor inconclusive
CNC(=S)Nc1cccc(C(=O)OC)c1	BRCA1 expr act 7.1µM
Oc1ccc(Br)cc1C1C=C(c2ccc3c(c2)OCO3)NC(c2cccc(F)c2)N1 (stereo not given)	none (no result: IL2 activator, IDH1 R132H inh)
COC(=O)c1ccccc1NC(=S)NC(=O)c1ccc2c(c1)OCO2	rTrxR1 inhibitor 8.9µM
CCc1noc(C)c1C(=O)NCCc1ccccc1	BRCA1 expr act 10µM
Cc1cccc(-n2c(C)nnc2SCC(=O)NC(C)c2ccco2)c1 (stereo not given)	none (no result: Giardia kill, IL2 activator, IDH1 R132H inh)
CC1CCCCC1NC(=O)COCc1cc(-c2cccs2)on1 (stereo not given)	rTrxR1 inhibitor 45µM
COc1ccc(S(=O)(=O)CC(=O)c2cc(C)c(O)c(C)c2)cc1	none
COc1ccccc1NC(=O)c1cc2cc3ccc(OC)c(Cl)c3nc2s1	none (no result: Giardia kill, BRCA1 expr act, IL2 activator)
CCOC(=O)C1=C(C)NC(C)=C(C(=O)OCC)C1c1ccco1	none
CC1=CC(=NOC(=O)c2cccc([N+](=O)[O-])c2)C=C(C)C1=O	rTrxR1 inhibitor 10µM
O=C(NC(=S)Nc1ccccn1)c1ccc(-c2ccccc2)cc1	Giardia kill -89.9, BRCA1 expr act inconclusive
O=C(c1cc(-c2ccco2)on1)N1CCc2ccccc2C1	rTrxR1 inhibitor 32µM
CCC1CCCCN1C(=O)Cn1c(=O)n(CCCCCC(=O)NCc2ccccc2Cl)c(=O)c2sccc21 (stereo not given)	none (no result: Giardia kill, BRCA1 expr act, IL2 activator)
CCOc1ccc(NC(=O)c2nccnc2CO)cc1	BRCA1 expr act 5.62µM
CC(C)(C)c1ccc(C(=O)CS(=O)(=O)c2ccccc2)cc1	BRCA1 expr act 4µM, rTrxR1 inhibitor inconclusive

Screening data: PubChem BioAssay, National Center for Advancing Translational Sciences (NCATS)
